PubChem BioAssay
Calls of active or inactive are those of the source.

Legend:
[1] = optical density shifts of acrAB sulA E. coli – strain DRC41, OD650, 48 h, E. coli filamentation inducer project, primary screen (AID 1152); conditions: higher = more signal, called active from +8 up or from −8 down;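 further: E. coli MC1000 strain DRC41 lacking acrAB efflux pump and sulA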
[2] = probe aLefty1 binding on compound microarray – biochemical, small-molecule microarray, 635/667 nm fluorescence, primary screen (AID 1153); conditions: higher = more signal;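 further: score merges spot fluorescence with signal-to-noise ratio from the scanned slide images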
[3] = plasmodial surface anion channel blockers, osmotic lysis – cell-based, P. falciparum Indochina, OD700, 1 h, primary screen (AID 1154); conditions: P. falciparum Indochina infected RBC osmotic lysis, higher = more signal, called active from +8 up or from −8 down
[4] = plasmodial surface anion channel blockers, osmotic lysis – cell-based, P. falciparum Indochina, OD700, 2 h, primary screen (AID 1155);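 further: lysis reports solute entry through the parasite surface anion channel PSAC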; conditions: P. falciparum Indochina infected erythrocytes, higher = more signal, called active from +8 up or from −8 down
[5] = changes in parasitized red cell lysis, either direction – P. falciparum Indochina, OD700, 3 h, PSAC antagonist project, primary screen (AID 1156); conditions: P. falciparum-infected erythrocytes, osmotic lysis, higher = more signal, called active from +8 up or from −8 down
[6] = plasmodial surface anion channel blockers, osmotic lysis – cell-based, P. falciparum Indochina, OD700, 18 h, primary screen (AID 1157); conditions: P. falciparum Indochina infected erythrocytes, osmotic lysis OD700, 18 h; higher = more signal, called active from +8 up or from −8 down
[7] = S6 kinase pathway phospho-S6 level changes – cell-based, A549, cytoblot, luminescence, serum-stimulated, primary screen (AID 1158); conditions: 5 h, higher = more signal;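 further: serum-stimulated A549 lung adenocarcinoma cells; signal is phosphorylated S6 detected by cytoblot immunostaining with HRP secondary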
[8] = target: NADPH oxidase 2 (Homo sapiens) (UniProt P04839); test: compounds shifting NOX2 Amplex Red fluorescence – cell-based, HEK293-NOX2, PMA-stimulated, NOX inhibitor project, primary screen (AID 1159); conditions: 45 min, higher = more signal, called active from +8 up or from −8 down; further: test concentration not given here
[9] = target: NADPH oxidase 4 (Homo sapiens) (UniProt Q9NPH5); test: compounds shifting NOX4 Amplex Red fluorescence – cell-based, HEK293-NOX4, tetracycline-induced, NOX inhibitor project, primary screen (AID 1160); conditions: HEK293-NOX4, Amplex Red H2O2 fluorescence, 45 min; higher = more signal, called active from +8 up or from −8 down
[10] = target: NADPH oxidase 5 (Homo sapiens) (UniProt Q96PH1); test: compounds shifting NOX5 Amplex Red fluorescence – cell-based, HEK293-NOX5, NOX inhibitor project, primary screen (AID 1161); conditions: HEK293-NOX5, ionomycin, 45 min, higher = more signal
[11] = compound effects on lung adenocarcinoma cell viability – A549, calcein-AM fluorescence, 48 h, basal, profiling panel (AID 1162); conditions: higher = more signal; further: test concentration not given here
[12] = compound effects on differentiated 3T3-L1 adipocyte viability – cell-based, 3T3-L1 adipocytes, calcein-AM fluorescence, 48 h, basal, profiling panel (AID 1163); conditions: 3T3-L1 adipocytes viability, higher = more signal; further: test concentration not given here
[13] = compound effects on hepatocellular carcinoma cell viability – HepG2, calcein-AM fluorescence, 48 h, basal, profiling panel (AID 1164); conditions: higher = more signal; further: test concentration not given here
[14] = compound effects on multiple myeloma cell viability – MM1S, calcein-AM fluorescence, 48 h, basal, profiling panel (AID 1165); conditions: higher = more signal; further: test concentration not given here
[15] = calcein-AM signal in unstimulated myeloma cells – cell-based, calcein-AM fluorescence, 48 h, PK04 Diversity Set, profiling panel (AID 1166); conditions: RPMI8226 myeloma viability, higher = more signal;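 further: cells grown under basal conditions without added stimulus; test concentration not given here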
[16] = JC-1 mitochondrial signal, unstimulated HepG2 cells – cell-based, JC-1 fluorescence, 24 h, 100 nL compound, profiling panel (AID 1167); conditions: HepG2 mitochondrial potential, higher = more signal; further: test concentration not given here
[17] = JC-1 mitochondrial signal, unstimulated adipocytes – cell-based, JC-1 fluorescence, 3T3-L1 adipocytes, 24 h, 100 nL compound, profiling panel (AID 1168); conditions: JC-1 mitochondrial fluorescence, higher = more signal, called active from +8 up or from −8 down; further: test concentration not given here
[18] = JC-1 mitochondrial signal, unstimulated myeloma cells – cell-based, JC-1 fluorescence, RPMI8226, 24 h, 100 nL compound, profiling panel (AID 1169); conditions: JC-1 mitochondrial potential fluorescence, higher = more signal; further: test concentration not given here
[19] = JC-1 mitochondrial signal, unstimulated MM1S myeloma – cell-based, JC-1 fluorescence, 24 h, 100 nL compound, profiling panel (AID 1170); conditions: MM1S mitochondrial potential, higher = more signal; further: test concentration not given here
[20] = resazurin metabolic signal in A549 cells – cell-based, resazurin fluorescence, 24 h, PK04 Diversity Set, profiling panel (AID 1171); conditions: A549 viability, higher = more signal, called active from +8 up or from −8 down; further: test concentration not given here

Chain of NADPH oxidase 5 (Homo sapiens) (Q96PH1 whole entry, looked up): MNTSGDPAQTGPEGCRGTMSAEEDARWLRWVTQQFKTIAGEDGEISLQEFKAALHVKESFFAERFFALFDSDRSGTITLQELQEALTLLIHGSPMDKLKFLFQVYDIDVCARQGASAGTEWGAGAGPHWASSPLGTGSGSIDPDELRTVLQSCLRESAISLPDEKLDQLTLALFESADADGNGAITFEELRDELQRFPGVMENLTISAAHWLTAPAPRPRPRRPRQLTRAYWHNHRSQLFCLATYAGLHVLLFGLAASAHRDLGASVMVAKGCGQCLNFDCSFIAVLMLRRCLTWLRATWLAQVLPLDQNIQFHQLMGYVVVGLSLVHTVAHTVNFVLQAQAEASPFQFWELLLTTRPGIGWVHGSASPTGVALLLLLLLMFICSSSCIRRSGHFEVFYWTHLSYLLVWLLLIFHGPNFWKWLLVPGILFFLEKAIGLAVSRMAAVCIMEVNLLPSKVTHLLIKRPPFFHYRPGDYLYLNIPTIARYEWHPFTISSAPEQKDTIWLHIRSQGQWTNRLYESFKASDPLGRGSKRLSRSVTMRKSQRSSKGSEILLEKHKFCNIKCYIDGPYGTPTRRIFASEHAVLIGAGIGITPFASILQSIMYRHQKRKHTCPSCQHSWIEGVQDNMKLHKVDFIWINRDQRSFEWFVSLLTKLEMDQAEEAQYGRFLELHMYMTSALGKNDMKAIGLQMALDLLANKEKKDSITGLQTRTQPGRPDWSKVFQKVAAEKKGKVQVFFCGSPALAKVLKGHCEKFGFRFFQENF
Chain of NADPH oxidase 2 (Homo sapiens) (P04839 whole entry, looked up): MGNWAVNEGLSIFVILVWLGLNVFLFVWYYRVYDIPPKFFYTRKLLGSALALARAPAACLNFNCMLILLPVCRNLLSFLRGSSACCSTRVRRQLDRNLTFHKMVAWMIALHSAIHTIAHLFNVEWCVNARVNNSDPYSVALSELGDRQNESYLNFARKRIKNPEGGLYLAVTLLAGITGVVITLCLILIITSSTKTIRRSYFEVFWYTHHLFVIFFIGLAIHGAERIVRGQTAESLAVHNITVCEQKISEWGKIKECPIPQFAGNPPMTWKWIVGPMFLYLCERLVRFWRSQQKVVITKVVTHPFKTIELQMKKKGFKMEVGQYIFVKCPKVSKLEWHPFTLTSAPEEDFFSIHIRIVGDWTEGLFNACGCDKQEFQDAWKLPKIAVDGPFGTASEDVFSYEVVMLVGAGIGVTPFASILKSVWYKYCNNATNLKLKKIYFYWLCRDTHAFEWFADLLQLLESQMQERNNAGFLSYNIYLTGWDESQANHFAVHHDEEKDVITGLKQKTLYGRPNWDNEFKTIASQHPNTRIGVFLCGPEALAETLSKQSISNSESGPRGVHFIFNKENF
Chain of NADPH oxidase 4 (Homo sapiens) (Q9NPH5 whole entry, looked up): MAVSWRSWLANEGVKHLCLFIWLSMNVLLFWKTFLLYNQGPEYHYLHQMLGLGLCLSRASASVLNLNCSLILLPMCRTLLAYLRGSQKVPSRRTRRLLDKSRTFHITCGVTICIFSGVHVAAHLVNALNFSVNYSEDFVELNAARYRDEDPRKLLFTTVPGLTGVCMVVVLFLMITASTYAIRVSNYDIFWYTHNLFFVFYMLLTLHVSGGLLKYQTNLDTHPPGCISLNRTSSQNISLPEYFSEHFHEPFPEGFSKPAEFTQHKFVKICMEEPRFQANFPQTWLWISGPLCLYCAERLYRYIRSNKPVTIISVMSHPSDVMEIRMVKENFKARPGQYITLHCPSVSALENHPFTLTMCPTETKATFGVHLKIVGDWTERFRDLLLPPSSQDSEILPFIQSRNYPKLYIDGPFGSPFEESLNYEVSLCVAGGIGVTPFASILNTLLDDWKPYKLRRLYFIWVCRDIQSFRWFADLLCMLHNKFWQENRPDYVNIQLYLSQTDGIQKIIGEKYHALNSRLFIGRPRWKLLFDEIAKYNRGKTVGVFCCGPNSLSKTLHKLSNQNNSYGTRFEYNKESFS

SMILES	z-score [1]	composite z-score [2]	z-score [3]	z-score [4]	z-score [5]	z-score [6]	z-score [7]	z-score [8]	z-score [9]	z-score [10]	z-score [11]	z-score [12]	z-score [13]	z-score [14]	z-score [15]	z-score [16]	z-score [17]	z-score [18]	z-score [19]	z-score [20]
COC(=O)[C@@]1(Cc2ccc(OC)cc2)[C@H]2c3cc(C(=O)N4CCCC4)n(Cc4cc(C)n(C)n4)c3C[C@H]2CN1C(=O)c1ccccc1	-0.703 (inactive)	0.947	1.46 (inactive)	0.279 (inactive)	0.63 (inactive)	0.494 (inactive)	-0.458	0.755 (inactive)	-0.134 (inactive)	-2.8	-0.0671	-0.471	0.851	0.559	0.192	3.05	0.00691 (inactive)	-0.475	-1.37	0.0924 (inactive)
C=CCN1C(=O)[C@]2(O[C@H](CCO)[C@@H]([Si](C)(C)c3ccc(OC)cc3)[C@@H]2C)c2cc(NC(=O)c3ccc(OC)cc3)ccc21	-1.25 (inactive)	0.0494	7.31 (inactive)	2.69 (inactive)	-0.357 (inactive)	1.3 (inactive)	-0.309	-3.97 (inactive)	-0.48 (inactive)	1.38	-3.78	-0.562	-4.65	-2.69	-4.38	-0.446	0.96 (inactive)	-0.953	-2.2	-3.7 (inactive)
C=CCOC(=O)[C@H]1[C@@H]2C(=O)O[C@@H](c3ccccc3)[C@@H](c3ccccc3)N2[C@@H](c2ccc(OCCOC(=O)[C@H]3C[C@H]4C(=O)N[C@@H](CCCCNC(C)=O)C(=O)N4[C@H]3c3cccc(OCCO)c3)cc2)[C@]12C(=O)Nc1ccc(I)cc12	0.831 (inactive)	-0.625	1.81 (inactive)	-0.285 (inactive)	1.31 (inactive)	-1.61 (inactive)	0.112	-0.224 (inactive)	0.68 (inactive)	-0.174	0.0973	1.5	-0.621	0.035	-0.665	-1.91	0.622 (inactive)	-0.676	-0.519	-0.342 (inactive)
COC(=O)[C@@]1(Cc2ccccc2CN=[N+]=[N-])N=C(c2ccc(OCCCO)cc2)O[C@H]1c1ccccc1CN=[N+]=[N-]	-0.586 (inactive)	0.0288	21.8 (active)	7.79 (inactive)	0.912 (inactive)	1.72 (inactive)	0.141	-2.2 (inactive)	-0.00368 (inactive)	-2.01	-3.82	0.522	-5.01	-3.56	-3.89	-0.86	-1.38 (inactive)	-1.07	-2.09	-2.82 (inactive)
CCCCCN1CC=CC23O[C@@H]4C=CCOC(=O)[C@@H]4[C@H]2C(=O)N(CCO)[C@@H]3C1=O (stereo not given in full)	-0.23 (inactive)	-0.25	0.0674 (inactive)	0.31 (inactive)	0.266 (inactive)	0.161 (inactive)	-0.53	1.52 (inactive)	0.713 (inactive)	1.23	-0.479	-0.609	0.0249	0.687	-0.285	-0.607	0.561 (inactive)	0.174	-0.15	-0.0273 (inactive)
COc1cc(NN2C(C(O)C3CCCCC3)C=CC3C(=O)N(c4ccccc4)C(=O)C32)cc(OC)c1OC (stereo not given)	-1.02 (inactive)	-0.441	1.73 (inactive)	-0.35 (inactive)	1.36 (inactive)	-1.16 (inactive)	1.37	-3.07 (inactive)	-5.15 (inactive)	-5.24	-0.278	0.0809	0.736	-0.434	-1.8	-1.08	0.0506 (inactive)	-0.741	0.439	-1.37 (inactive)
COCCOC(=O)N1C(=O)[C@@]2(c3cc(C#CCC(C(=O)OC)C(=O)OC)ccc31)[C@H](c1ccc(OCCO)cc1)N1[C@H](c3ccccc3)[C@H](c3ccccc3)OC(=O)[C@H]1[C@@H]2C(=O)Nc1nc2ccccc2s1	2.25 (inactive)	0.129	4.99 (inactive)	2.47 (inactive)	0.924 (inactive)	2.21 (inactive)	0.0091	0.892 (inactive)	0.647 (inactive)	0.93	0.705	0.694	0.278	-0.518	-0.312	-2.91	0.578 (inactive)	-1.01	-1.29	0.108 (inactive)
C=C(C)C1CCC(C(O)C2C=CC3C(=O)N(C)C(=O)C3N2Nc2cc(OC)c(OC)c(OC)c2)CC1 (stereo not given)	-1.67 (inactive)	0.361	0.541 (inactive)	0.61 (inactive)	-0.256 (inactive)	0.901 (inactive)	-0.681	-1.86 (inactive)	-2.78 (inactive)	-2.92	-1.13	-1	-0.273	-0.989	-0.0317	-0.648	-0.696 (inactive)	-0.354	-0.549	-0.404 (inactive)
NC(=O)[C@H]1[C@@H]2C(=O)O[C@@H](c3ccccc3)[C@@H](c3ccccc3)N2[C@@H](c2ccc(O)cc2)[C@]12C(=O)Nc1ccccc12	-0.261 (inactive)	-0.18	3.33 (inactive)	1.23 (inactive)	0.217 (inactive)	0.515 (inactive)	-0.471	-0.741 (inactive)	-0.988 (inactive)	0.572	-0.265	-0.712	0.872	0.519	-0.544	-0.288	-0.243 (inactive)	-0.309	-0.371	-0.189 (inactive)
O=C1NC(=O)C2C1C=CC(C(O)c1ccccn1)N2Nc1ccc(Cl)cc1Cl (stereo not given)	-0.889 (inactive)	0.121	0.625 (inactive)	0.435 (inactive)	-0.343 (inactive)	0.949 (inactive)	-0.881	-1.39 (inactive)	-4.83 (inactive)	-3.38	-0.881	-0.253	-0.707	-0.588	-0.54	-1.36	-0.766 (inactive)	-0.05	-0.173	-0.572 (inactive)
CO[C@H]1O[C@H](CO)[C@@H](OC(=O)CCc2ccccc2)[C@H](OC(=O)c2cc3ccccc3[nH]2)[C@H]1OC(=O)c1cc2ccccc2[nH]1	2.71 (inactive)	-0.162	2.39 (inactive)	0.923 (inactive)	-2.27 (inactive)	1.1 (inactive)	2.17	-0.601 (inactive)	0.0901 (inactive)	0.855	0.98	0.679	0.138	-2.82	-2.54	-2.04	1.36 (inactive)	-0.502	-1.1	-2.84 (inactive)
CCCCCN1CC=CC23O[C@@H]4/C=C\CCC(C)OC(=O)C4[C@H]2C(=O)N(CCCCCCO)[C@@H]3C1=O (stereo not given in full)	1.6 (inactive)	0.0378	1.25 (inactive)	0.971 (inactive)	0.26 (inactive)	0.967 (inactive)	2.19	1.25 (inactive)	0.0532 (inactive)	1.74	0.29	0.644	0.822	1.6	0.656	0.589	0.785 (inactive)	-0.141	-0.459	0.944 (inactive)
CC(C)C[C@@H]1NC(=O)[C@H]2C[C@@H](C(=O)NCCCCCN)[C@@H](c3cccc(OCCO)c3)N2C1=O	1.25 (inactive)	-0.0172	3.07 (inactive)	-0.328 (inactive)	2.27 (inactive)	-2.15 (inactive)	2.13	1.33 (inactive)	0.993 (inactive)	2.1	0.779	0.57	1.3	0.64	-0.0687	1.07	0.97 (inactive)	-0.336	-0.16	0.11 (inactive)
CC(C)C(=C=CC[C@@H](O)c1cccc(OCCO)c1)C[C@@H](O)COCc1ccccc1	1.74 (inactive)	-0.504	12.8 (active)	-0.6 (inactive)	1.76 (inactive)	-2.05 (inactive)	3.5	-1.19 (inactive)	-1.2 (inactive)	-2.4	1.05	1.32	0.512	0.0108	0.442	0.427	0.686 (inactive)	0.46	-0.794	0.151 (inactive)
O=C1N[C@@H](Cc2ccccc2)C(=O)N2[C@@H]1C[C@@H](C(=O)O)[C@H]2c1ccc(O)cc1	1.13 (inactive)	0.47	6.71 (inactive)	1.04 (inactive)	-2.73 (inactive)	0.595 (inactive)	-0.0505	-6.08 (inactive)	-4.88 (inactive)	-2.63	-0.178	0.699	-0.361	-3.36	0.293	0.873	0.649 (inactive)	0.201	-0.75	-0.182 (inactive)
CC(C)N1CC=CC23O[C@@H]4/C=C\CCCOC(=O)C4[C@H]2C(=O)N(CCCCCCO)[C@@H]3C1=O (stereo not given in full)	2.15 (inactive)	0.248	0.904 (inactive)	0.0039 (inactive)	0.622 (inactive)	0.133 (inactive)	0.842	1 (inactive)	0.105 (inactive)	1.92	1.46	-0.377	0.922	1.49	0.0006	1.14	-0.0751 (inactive)	-0.659	1.23	1.51 (inactive)
